“And” between values parts separate entries of the source, which are not always exact repeats. Identical values can stand only once. The source made the active and inactive calls.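 How the source made its calls, unless noted: active means normalized viability below 100% at a tested concentration; inactive means the rest.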
Key:
[1] = compounds altering circadian rhythm period length – cell-based, LOPAC library, luminescence reporter (AID 2774; call rule not given here;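 further: values are relative to mean of DMSO wells on each plate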); settings: circadian reporter cells, at 7 µM, actives lie on both sides
[2] = system: Hepatitis C virus NS3 helicase; assay: blockers of NS3h binding to ssDNA – biochemical, fluorescence polarization, LOPAC1280 library, primary screen (AID 687035; in the data active means inhibition above about 37%); settings: Purified HCV NS3 helicase, Cy5-dT15 ssDNA binding fluorescence polarization; stronger effect = higher value; concentration not given here
[3] = compounds altering Cy5-DNA-NS3h complex signal – biochemical, LOPAC1280, artefact control for HCV NS3 helicase inhibitor project (AID 687037; call rule not given here); settings: Cy5-DNA-NS3h complex fluorescence interference counterscreen
[4] = system: Aerobactin synthetase IucA (Klebsiella pneumoniae); assay: inhibition of K. pneumoniae IucA enzyme – biochemical, Tocris library, absorbance (AID 1345561; call rule not given here;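 further: 100% = enzyme without compound and 0% = no enzyme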); settings: purified IucA enzyme assay, absorbance (OD) read-out; stronger effect = lower value;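 tested at 8 µM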
[5] = viability loss with induced miR-34 in A549 – imaging, A549 dox-inducible miR-34, nuclei and caspase counts, primary screen (AID 1347080;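 active means compounds whose cell count with miR-34 switched on is under 0.7 times the count with it off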); settings: A549 miR-34 inducible, Hoechst nuclei count, 48 h
[6] = compounds altering HSF1 focus formation in cells – imaging, Selleck Cancer Library (AID 1347162; in the data active means plate-normalised HSF1 focus index below about 0.46); settings: human cells, HSF1 nuclear foci imaging, at 10 µM; SSMD: measured here: HSF1 foci SSMD mean; cell count: measured here: cell number; plate-normalised HSF1 focus index: stronger effect = lower value
[7] = blockers of cellular phospholipid synthesis – cell-based, LOPAC library, screen 4, primary screen (AID 1347384; call rule not given here); settings: animal cells, phospholipid biosynthesis inhibition screen; at 10 µM
[8] = MELAS cybrid and Rieske KO viability enhancers – cell-based, MELAS cybrids, Rieske KO mouse fibroblasts, CellTiter-Glo, primary screen (AID 1508586;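 active means mean z-score across replicates of 1.96 or higher in either the MELAS or the Rieske mutant cell line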;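 further: z relative to plate mean and SD of compound and empty wells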); settings: low glucose
[9] = drug combination growth inhibition, ovarian cancer – cell-based, oncology-focused library, rucaparib conditional, profiling panel (AID 1508598); settings: patient-derived ovarian cancer cells, CellTiter-Glo viability, 144 h, stronger effect = lower value
[10] = galactose survival enhancers in mitochondrial complex I cybrids – cell-based, galactose medium, ATP luminescence, primary screen (AID 1645843;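 active means z-score of at least 1.8 in each of two replicates, scored against plate mean and spread of sample wells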;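 further: positive z means more ATP and so rescue of galactose-driven cybrid death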); settings: complex I mutant cybrid cells, 72 h, stronger effect = higher value
[11] = chitosan synthesis blockers in C. neoformans – flow cytometry, Cibacron Brilliant Red staining (AID 1347148; call rule not given here;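 further: compound exposure lasted three days at 37 degrees C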); settings: Cryptococcus neoformans chitosan, stronger effect = lower value; at 10 µM unless noted
[12] = stronger effect = lower value, cell number ratio, induced over uninduced
[13] = measured here: relative caspase fold change +Dox/-Dox
[14] = measured here: total cells with miR-34 induction, stronger effect = lower value
[15] = measured here: total cells without miR-34 induction
[16] = MELAS cybrid survival, CellTiter-Glo 48 h, stronger effect = higher value
[17] = Rieske KO mouse fibroblast survival, CellTiter-Glo 72 h
[18] = at 0.000305 µM, OCI-C5x cells, with rucaparib 10 µM, 100% = cells with rucaparib alone
[19] = at 0.000305 µM, OCI-C5x cells, without rucaparib
[20] = at 0.000305 µM, OCI-P5x cells, with rucaparib 20 µM, 100% = cells with rucaparib alone
[21] = at 0.000305 µM, OCI-P5x cells, without rucaparib
[22] = at 0.00122 µM, OCI-C5x cells, with rucaparib 10 µM, 100% = cells with rucaparib alone
[23] = at 0.00122 µM, OCI-C5x cells, without rucaparib
[24] = at 0.00122 µM, OCI-P5x cells, with rucaparib 20 µM, 100% = cells with rucaparib alone
[25] = at 0.00122 µM, OCI-P5x cells, without rucaparib
[26] = at 0.00488 µM, OCI-C5x cells, with rucaparib 10 µM, 100% = cells with rucaparib alone
[27] = at 0.00488 µM, OCI-C5x cells, without rucaparib
[28] = at 0.00488 µM, OCI-P5x cells, with rucaparib 20 µM, 100% = cells with rucaparib alone
[29] = at 0.00488 µM, OCI-P5x cells, without rucaparib
[30] = at 0.0195 µM, OCI-C5x cells, with rucaparib 10 µM, 100% = cells with rucaparib alone
[31] = at 0.0195 µM, OCI-C5x cells, without rucaparib
[32] = at 0.0195 µM, OCI-P5x cells, with rucaparib 20 µM, 100% = cells with rucaparib alone
[33] = at 0.0195 µM, OCI-P5x cells, without rucaparib
[34] = at 0.0781 µM, OCI-C5x cells, with rucaparib 10 µM, 100% = cells with rucaparib alone
[35] = at 0.0781 µM, OCI-C5x cells, without rucaparib
[36] = at 0.0781 µM, OCI-P5x cells, with rucaparib 20 µM, 100% = cells with rucaparib alone
[37] = at 0.0781 µM, OCI-P5x cells, without rucaparib
[38] = at 0.313 µM, OCI-C5x cells, with rucaparib 10 µM, 100% = cells with rucaparib alone
[39] = at 0.313 µM, OCI-C5x cells, without rucaparib
[40] = at 0.313 µM, OCI-P5x cells, with rucaparib 20 µM, 100% = cells with rucaparib alone
[41] = at 0.313 µM, OCI-P5x cells, without rucaparib
[42] = at 1.25 µM, OCI-C5x cells, with rucaparib 10 µM, 100% = cells with rucaparib alone
[43] = at 1.25 µM, OCI-C5x cells, without rucaparib
[44] = at 1.25 µM, OCI-P5x cells, with rucaparib 20 µM, 100% = cells with rucaparib alone
[45] = at 1.25 µM, OCI-P5x cells, without rucaparib
[46] = at 5 µM, OCI-C5x cells, with rucaparib 10 µM, 100% = cells with rucaparib alone
[47] = at 5 µM, OCI-C5x cells, without rucaparib
[48] = at 5 µM, OCI-P5x cells, with rucaparib 20 µM, 100% = cells with rucaparib alone
[49] = at 5 µM, OCI-P5x cells, without rucaparib

Cn1cc(C2=C(c3ccc(Cl)cc3Cl)C(=O)NC2=O)c2ccccc21
inactive: period change [1] 0.025 h | inhibition [2] -3% | fluorescence ratio (interference) [3] 1 | remaining activity [4] 92.7% | fold change [5, 12] 0.99 and 0.96 and 1.01 | plate-normalised HSF1 focus index [6] 1.09 | outcome [7] | z-score [8, 16] -0.394 | viability [9, 18] 106% | viability [9, 19] 117% | viability [9, 20] 102% | viability [9, 21] 103% | viability [9, 22] 122% | viability [9, 23] 119% | viability [9, 24] 107% | viability [9, 26] 117% | viability [9, 27] 114% | viability [9, 28] 105% | viability [9, 30] 125% | viability [9, 31] 111% | viability [9, 34] 110% | viability [9, 35] 112% | viability [9, 36] 106% | viability [9, 38] 122% | viability [9, 39] 106% | viability [9, 42] 126% | viability [9, 43] 111% | viability [9, 46] 114% | viability [9, 47] 120% | z-score [10] 1.59 and 0.305
7820: cell count [6]
4130 and 6000 and 2470: cell count [5, 15]
0.82: z-score [8, 17]
active: viability [9, 25] 89.9% | viability [9, 29] 91.8% | viability [9, 32] 98.3% | viability [9, 33] 89.5% | viability [9, 37] 81.9% | viability [9, 40] 97.2% | viability [9, 41] 89.8% | viability [9, 44] 96.3% | viability [9, 45] 84.5% | viability [9, 48] 89.2% | viability [9, 49] 83.9%
1.07 and 0.76 and 0.707: fold change [5, 13]
4090 and 5760 and 2500: cell count [5, 14]
1.42: SSMD [6]

O=C(O)C1=CCCN(CCON=C(c2ccccc2)c2ccccc2)C1
0.8 and 1.02: fold change [5, 13]
8800 and 10300: cell count [5, 15]
9470 and 9840: cell count [5, 14]
inactive: period change [1] -0.05 h | inhibition [2] 1% | fluorescence ratio (interference) [3] 1 | remaining activity [4] 122% | fold change [5, 12] 1.08 and 0.953 | outcome [7] | z-score [10] 0.145 and -0.05

CC(NC(=O)c1ccccc1N=Cc1c(O)ccc2ccccc12)c1ccccc1 (stereo not drawn)
7540 and 7810: cell count [5, 15]
7320: cell count [6]
active: viability [9, 19] 99.9% | viability [9, 21] 90.3% | viability [9, 25] 95.7% | viability [9, 29] 96.5% | viability [9, 33] 100%
1.72: SSMD [6]
-0.189: z-score [8, 17]
inactive: remaining activity [4] 102% | fold change [5, 12] 0.954 and 0.917 | plate-normalised HSF1 focus index [6] 1.11 | z-score [8, 16] -0.168 | viability [9, 18] 111% | viability [9, 20] 102% | viability [9, 22] 122% | viability [9, 23] 121% | viability [9, 24] 103% | viability [9, 26] 119% | viability [9, 27] 126% | viability [9, 28] 106% | viability [9, 30] 121% | viability [9, 31] 119% | viability [9, 32] 114% | viability [9, 34] 112% | viability [9, 35] 119% | viability [9, 36] 108% | viability [9, 37] 102% | viability [9, 38] 116% | viability [9, 39] 118% | viability [9, 40] 108% | viability [9, 41] 104% | viability [9, 42] 116% | viability [9, 43] 126% | viability [9, 44] 115% | viability [9, 45] 109% | viability [9, 46] 105% | viability [9, 47] 143% | viability [9, 48] 112% | viability [9, 49] 108% | z-score [10] 0.205
0.477 and 1.5: fold change [5, 13]
7190 and 7160: cell count [5, 14]

COc1ccccc1N1CCN(CCN2C(=O)CC3(CCCC3)CC2=O)CC1
10300 and 7050 and 8240: cell count [5, 14]
1.78 and 0.65 and 0.553: fold change [5, 13]
inactive: period change [1] -0.035 h | inhibition [2] -5% | fluorescence ratio (interference) [3] 1 | remaining activity [4] 96.2% | fold change [5, 12] 1.01 and 0.904 and 0.921 | outcome [7] | z-score [8, 16] -0.152 | z-score [10] -0.235 and -0.615
-0.237: z-score [8, 17]
10200 and 7800 and 8940: cell count [5, 15]

COCc1nc2c([nH]1)c(=O)n(C)c(=O)n2CC(C)C
inactive: period change [1] -0.19 h | inhibition [2] -4% | fluorescence ratio (interference) [3] 0.9 | remaining activity [4] 101% | fold change [5, 12] 1.1 and 0.916 and 0.973 | fold fluorescence [11] 4.02 [at 187.8 µM] | outcome [7] | z-score [10] 0.515 and -0.165
10000 and 6220 and 9430: cell count [5, 15]
11000 and 5700 and 9180: cell count [5, 14]
1 and 1.13 and 0.871: fold change [5, 13]
